Tests used:
Assay in all cases: SPOT peptide array binding signal intensity (averaged, normalized) (arbitrary units (background-subtracted, floor 0; scale differs between SH3 domains)); higher = stronger binding of the SH3 domain to the peptide
AgAbp1 = biological target: AgAbp1
Outline: (§1)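 Cellulose membranes carried synthetic 15-mer peptides with cysteines swapped for serines. These were incubated overnight at 4°C with 10 μg/ml of GST-fused SH3 domains from four yeast species in TBS-based blocking buffer. Binding signal, detected with anti-GST antibody and quantified in Genespotter, is the normalized, background-subtracted spot intensity averaged over replicates, in arbitrary units specific to each domain.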

AgBbc1 = biological target: AgBbc1
Outline: as §1

AgBem1-D1 = biological target: AgBem1-D1
Outline: as §1

AgBzz1-D1 = biological target: AgBzz1-D1
Outline: as §1

AgBzz1-D2 = biological target: AgBzz1-D2
Outline: as §1

AgCyk3 = biological target: AgCyk3
Outline: as §1

AgFus1 = biological target: AgFus1
Outline: as §1

AgHof1 = biological target: AgHof1
Outline: as §1

AgHse1 = biological target: AgHse1
Outline: as §1

AgLsb1 = biological target: AgLsb1
Outline: as §1

AgLsb4 = biological target: AgLsb4
Outline: as §1

AgMyo5 = biological target: AgMyo5
Outline: as §1

AgNbp2 = biological target: AgNbp2
Outline: as §1

AgRvs167 = biological target: AgRvs167
Outline: as §1

AgSho1 = biological target: AgSho1
Outline: as §1

AgSla1-D1-D2 = biological target: AgSla1-D1-D2
Outline: as §1

AgSla1-D3 = biological target: AgSla1-D3
Outline: as §1

CaAbp1-D1 = biological target: CaAbp1-D1
Outline: as §1

CaAbp1-D2 = biological target: CaAbp1-D2
Outline: as §1

CaBbc1 = biological target: CaBbc1
Outline: as §1

CaBem1-D1 = biological target: CaBem1-D1
Outline: as §1

CaBzz1-D1 = biological target: CaBzz1-D1
Outline: as §1

CaBzz1-D2 = biological target: CaBzz1-D2
Outline: as §1

CaCyk3 = biological target: CaCyk3
Outline: as §1

CaFus1 = biological target: CaFus1
Outline: as §1

CaHof1 = biological target: CaHof1
Outline: as §1

CaHse1 = biological target: CaHse1
Outline: as §1

CaLsb1 = biological target: CaLsb1
Outline: as §1

CaLsb4 = biological target: CaLsb4
Outline: as §1

CaMyo5 = biological target: CaMyo5
Outline: as §1

CaNbp2 = biological target: CaNbp2
Outline: as §1

CaRvs167 = biological target: CaRvs167
Outline: as §1

CaRvs167-3 = biological target: CaRvs167-3
Outline: as §1

CaSho1 = biological target: CaSho1
Outline: as §1

CaSla1-D1-D2 = biological target: CaSla1-D1-D2
Outline: as §1

CaSla1-D3 = biological target: CaSla1-D3
Outline: as §1

ScAbp1 = biological target: ScAbp1
Outline: as §1

ScBbc1 = biological target: ScBbc1
Outline: as §1

ScBem1-D1 = biological target: ScBem1-D1
Outline: as §1

ScBzz1-D1 = biological target: ScBzz1-D1
Outline: as §1

ScBzz1-D2 = biological target: ScBzz1-D2
Outline: as §1

ScCyk3 = biological target: ScCyk3
Outline: as §1

ScFus1 = biological target: ScFus1
Outline: as §1

ScHof1 = biological target: ScHof1
Outline: as §1

ScHse1 = biological target: ScHse1
Outline: as §1

ScLsb1 = biological target: ScLsb1
Outline: as §1

ScLsb2 = biological target: ScLsb2
Outline: as §1

ScLsb3 = biological target: ScLsb3
Outline: as §1

ScLsb4 = biological target: ScLsb4
Outline: as §1

ScMyo3 = biological target: ScMyo3
Outline: as §1

ScMyo5 = biological target: ScMyo5
Outline: as §1

ScNbp2 = biological target: ScNbp2
Outline: as §1

ScPex13 = biological target: ScPex13
Outline: as §1

ScRvs167 = biological target: ScRvs167
Outline: as §1

ScSho1 = biological target: ScSho1
Outline: as §1

ScSla1-D1-D2 = biological target: ScSla1-D1-D2
Outline: as §1

ScSla1-D3 = biological target: ScSla1-D3
Outline: as §1

SpAbp1-D1 = biological target: SpAbp1-D1
Outline: as §1

SpBbc1 = biological target: SpBbc1
Outline: as §1

SpBzz1-D1 = biological target: SpBzz1-D1
Outline: as §1

SpBzz1-D2 = biological target: SpBzz1-D2
Outline: as §1

SpCyk3 = biological target: SpCyk3
Outline: as §1

SpHof1 = biological target: SpHof1
Outline: as §1

SpHof1-2 = biological target: SpHof1-2
Outline: as §1

SpHof1-3 = biological target: SpHof1-3
Outline: as §1

SpHse1 = biological target: SpHse1
Outline: as §1

SpLsb1 = biological target: SpLsb1
Outline: as §1

SpLsb4 = biological target: SpLsb4
Outline: as §1

SpMyo1 = biological target: SpMyo1
Outline: as §1

SpNbp2 = biological target: SpNbp2
Outline: as §1

SpPex13 = biological target: SpPex13
Outline: as §1

SpRvs167 = biological target: SpRvs167
Outline: as §1

SpSla1-D1-D2 = biological target: SpSla1-D1-D2
Outline: as §1

SpSla1-D3 = biological target: SpSla1-D3
Outline: as §1

Binder: KRRTSLFPWLHKPGI
- SPOT peptide array binding signal intensity (AgAbp1): 14
- SPOT peptide array binding signal intensity (AgBbc1): 19.2
- SPOT peptide array binding signal intensity (AgBem1-D1): 13
- SPOT peptide array binding signal intensity (AgBzz1-D1): 15
- SPOT peptide array binding signal intensity (AgBzz1-D2): 17
- SPOT peptide array binding signal intensity (AgCyk3): 4
- SPOT peptide array binding signal intensity (AgFus1): 202
- SPOT peptide array binding signal intensity (AgHof1): 14
- SPOT peptide array binding signal intensity (AgHse1): 1230
- SPOT peptide array binding signal intensity (AgLsb1): 1
- SPOT peptide array binding signal intensity (AgLsb4): 53
- SPOT peptide array binding signal intensity (AgMyo5): ≤ 0
- SPOT peptide array binding signal intensity (AgNbp2): 196
- SPOT peptide array binding signal intensity (AgRvs167): 2.33
- SPOT peptide array binding signal intensity (AgSho1): 23
- SPOT peptide array binding signal intensity (AgSla1-D1-D2): 297
- SPOT peptide array binding signal intensity (AgSla1-D3): 5.5
- SPOT peptide array binding signal intensity (CaAbp1-D1): 736
- SPOT peptide array binding signal intensity (CaAbp1-D2): 682
- SPOT peptide array binding signal intensity (CaBbc1): 53.2
- SPOT peptide array binding signal intensity (CaBem1-D1): ≤ 0
- SPOT peptide array binding signal intensity (CaBzz1-D1): 35
- SPOT peptide array binding signal intensity (CaBzz1-D2): 22
- SPOT peptide array binding signal intensity (CaCyk3): 5
- SPOT peptide array binding signal intensity (CaFus1): 727
- SPOT peptide array binding signal intensity (CaHof1): ≤ 0
- SPOT peptide array binding signal intensity (CaHse1): 42.8
- SPOT peptide array binding signal intensity (CaLsb1): 0.5
- SPOT peptide array binding signal intensity (CaLsb4): 59.5
- SPOT peptide array binding signal intensity (CaMyo5): 0.25
- SPOT peptide array binding signal intensity (CaNbp2): 402
- SPOT peptide array binding signal intensity (CaRvs167): 5.67
- SPOT peptide array binding signal intensity (CaRvs167-3): 34.2
- SPOT peptide array binding signal intensity (CaSho1): 664
- SPOT peptide array binding signal intensity (CaSla1-D1-D2): 5.5
- SPOT peptide array binding signal intensity (CaSla1-D3): ≤ 0
- SPOT peptide array binding signal intensity (ScAbp1): 19
- SPOT peptide array binding signal intensity (ScBbc1): 5.75
- SPOT peptide array binding signal intensity (ScBem1-D1): 2
- SPOT peptide array binding signal intensity (ScBzz1-D1): 5.5
- SPOT peptide array binding signal intensity (ScBzz1-D2): 2.5
- SPOT peptide array binding signal intensity (ScCyk3): 311
- SPOT peptide array binding signal intensity (ScFus1): 224
- SPOT peptide array binding signal intensity (ScHof1): ≤ 0
- SPOT peptide array binding signal intensity (ScHse1): 2010
- SPOT peptide array binding signal intensity (ScLsb1): ≤ 0
- SPOT peptide array binding signal intensity (ScLsb2): 7.5
- SPOT peptide array binding signal intensity (ScLsb3): 54
- SPOT peptide array binding signal intensity (ScLsb4): ≤ 0
- SPOT peptide array binding signal intensity (ScMyo3): 3
- SPOT peptide array binding signal intensity (ScMyo5): 1.5
- SPOT peptide array binding signal intensity (ScNbp2): 230
- SPOT peptide array binding signal intensity (ScPex13): 1
- SPOT peptide array binding signal intensity (ScRvs167): 7.67
- SPOT peptide array binding signal intensity (ScSho1): 512
- SPOT peptide array binding signal intensity (ScSla1-D1-D2): 56.5
- SPOT peptide array binding signal intensity (ScSla1-D3): ≤ 0
- SPOT peptide array binding signal intensity (SpAbp1-D1): 420
- SPOT peptide array binding signal intensity (SpBbc1): ≤ 0
- SPOT peptide array binding signal intensity (SpBzz1-D1): 27
- SPOT peptide array binding signal intensity (SpBzz1-D2): ≤ 0
- SPOT peptide array binding signal intensity (SpCyk3): 3
- SPOT peptide array binding signal intensity (SpHof1): 54
- SPOT peptide array binding signal intensity (SpHof1-2): 2.75
- SPOT peptide array binding signal intensity (SpHof1-3): 586
- SPOT peptide array binding signal intensity (SpHse1): 844
- SPOT peptide array binding signal intensity (SpLsb1): 0.5
- SPOT peptide array binding signal intensity (SpLsb4): 8.5
- SPOT peptide array binding signal intensity (SpMyo1): 2.5
- SPOT peptide array binding signal intensity (SpNbp2): 418
- SPOT peptide array binding signal intensity (SpPex13): 6.5
- SPOT peptide array binding signal intensity (SpRvs167): ≤ 0
- SPOT peptide array binding signal intensity (SpSla1-D1-D2): ≤ 0
- SPOT peptide array binding signal intensity (SpSla1-D3): 4

Binder: RKLRTVPGVPLIHLT
- SPOT peptide array binding signal intensity (AgAbp1): 13
- SPOT peptide array binding signal intensity (AgBbc1): 40.8
- SPOT peptide array binding signal intensity (AgBem1-D1): 41
- SPOT peptide array binding signal intensity (AgBzz1-D1): 8
- SPOT peptide array binding signal intensity (AgBzz1-D2): 16
- SPOT peptide array binding signal intensity (AgCyk3): 0.5
- SPOT peptide array binding signal intensity (AgFus1): 53.5
- SPOT peptide array binding signal intensity (AgHof1): 34.5
- SPOT peptide array binding signal intensity (AgHse1): 19.5
- SPOT peptide array binding signal intensity (AgLsb1): 2
- SPOT peptide array binding signal intensity (AgLsb4): 18
- SPOT peptide array binding signal intensity (AgMyo5): ≤ 0
- SPOT peptide array binding signal intensity (AgNbp2): 934
- SPOT peptide array binding signal intensity (AgRvs167): 2
- SPOT peptide array binding signal intensity (AgSho1): ≤ 0
- SPOT peptide array binding signal intensity (AgSla1-D1-D2): ≤ 0
- SPOT peptide array binding signal intensity (AgSla1-D3): 0.25
- SPOT peptide array binding signal intensity (CaAbp1-D1): 224
- SPOT peptide array binding signal intensity (CaAbp1-D2): 83
- SPOT peptide array binding signal intensity (CaBbc1): 171
- SPOT peptide array binding signal intensity (CaBem1-D1): 1
- SPOT peptide array binding signal intensity (CaBzz1-D1): 104
- SPOT peptide array binding signal intensity (CaBzz1-D2): 90
- SPOT peptide array binding signal intensity (CaCyk3): 17
- SPOT peptide array binding signal intensity (CaFus1): 147
- SPOT peptide array binding signal intensity (CaHof1): 0.5
- SPOT peptide array binding signal intensity (CaHse1): 1.25
- SPOT peptide array binding signal intensity (CaLsb1): ≤ 0
- SPOT peptide array binding signal intensity (CaLsb4): 73
- SPOT peptide array binding signal intensity (CaMyo5): 0.25

Source: the supplement of paper PMC4466140
